Measurements as given in PubChem BioAssay (Tox21).
Values without a mark were called inactive. Calls come from the whole dose curve. Records with an inconclusive call do not appear.
% is set by controls: 0 for no effect and ±100 for the full control effect.

Target: Estrogen receptor (Homo sapiens) (UniProt P03372)
Sequence (P03372 whole entry, looked up): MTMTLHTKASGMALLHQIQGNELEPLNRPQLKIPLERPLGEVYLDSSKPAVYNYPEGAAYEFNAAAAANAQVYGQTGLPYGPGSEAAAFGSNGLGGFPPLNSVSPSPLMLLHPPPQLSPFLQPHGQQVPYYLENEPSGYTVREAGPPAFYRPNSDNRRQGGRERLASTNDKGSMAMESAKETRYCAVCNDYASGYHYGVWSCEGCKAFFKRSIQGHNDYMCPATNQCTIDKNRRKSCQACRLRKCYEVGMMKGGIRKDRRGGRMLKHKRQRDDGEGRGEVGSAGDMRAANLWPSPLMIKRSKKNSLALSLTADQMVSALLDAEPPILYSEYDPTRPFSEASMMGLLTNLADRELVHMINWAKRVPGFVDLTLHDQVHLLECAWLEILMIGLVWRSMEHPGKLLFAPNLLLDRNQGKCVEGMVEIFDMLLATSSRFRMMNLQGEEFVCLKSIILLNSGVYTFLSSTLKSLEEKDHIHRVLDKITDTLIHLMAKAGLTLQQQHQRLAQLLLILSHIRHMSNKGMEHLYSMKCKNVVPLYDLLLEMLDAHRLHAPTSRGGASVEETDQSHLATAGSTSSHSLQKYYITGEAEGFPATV
Test: qHTS assay to identify small molecule agonists of the estrogen receptor alpha (ER-alpha) signaling pathway in the presence of an antagonist (AID 1259383); note: top concentration of the series differs between compounds; nearly all actives have a fitted effect of over 15% in size
Settings: VM7Luc4E2 cells, ERE-luciferase, +ICI-182,780, 22 h; series mostly up to 92.4 µM; activation: at the top concentration
Summary of the method: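 Stably transfected VM7Luc4E2 reporter cells, kept 5 days in charcoal-stripped serum, received ICI-182,780 at 10.0nM final before compound addition. Following 22hr incubation at 37C and 5% CO2, luciferase signal was read by luminescence.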
In the case of `Oc1ccccc1F`, the “activation” value is reported as -1.57%. For `CC(C)OC(C)C`, the “activation” value was -1.96%. For `Nc1ccc(Oc2ccc(N)c(N)c2)cc1`, the “activation” value was 7.55%. With `OCC(CBr)(CBr)CBr` the “activation” value was 7.22%. For `COC(=O)c1ccc2cc(C(=O)OC)ccc2c1`, the activation was 0.0917% [at 19 µM]. In the case of `CC(C)(CO)[C@@H](O)C(=O)NCCC(=O)O`, the “activation” value is reported as 0.383%. In the case of `CC[C@H]1CC[C@H](NCc2cc3c(cc2OC)[C@H]2C[C@H]2C(=O)N3C)[C@H](c2ccccc2)N1`, the “activation” value is reported as -1.9%. For `CCC(=O)O[C@]1(C(=O)SCF)[C@H](C)C[C@H]2[C@@H]3C[C@H](F)C4=CC(=O)C=C[C@]4(C)[C@@]3(F)[C@@H](O)C[C@@]21C`, the “activation” value was 1.67% [at 42.5 µM]. For `C[C@]12C(=O)OC(=O)[C@H]1[C@H]1C=C[C@@H]2C1`, the “activation” value was -0.574%. In the case of `CCC(=O)Nc1ccc(O)cc1`, the “activation” value is reported as 0.646% [at 42.5 µM]. In the case of `CC(C)O`, the “activation” value is reported as 1.24%. In the case of `COC(=O)C(C)O` (stereo not given), the “activation” value is reported as -0.111%.

System: not listed separately
Test: qHTS assay to identify small molecule agonists or antagonists of the thyroid stimulating hormone receptor (TSHR) signaling pathway - wild type cell line counter screen (AID 1259384)
Settings: HEK293 wild type, cAMP HTRF counter-screen, stronger effect = higher value; series mostly up to 92.4 µM; cAMP activity change: at the top concentration
Summary of the method: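 Wild-type Hek293 cells, 800/well, 18 h at 37C, then compound with Ro20-1724 for 30 min RT. cAMP by HTRF (cAMP-d2/anti-cAMP cryptate), 1 h RT, fluorescence read. 15 concentrations, triplicates.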
In the case of `Cc1ccc([N+](=O)[O-])c(N)c1`, the “cAMP activity change” value is reported as -0.0833%. For `CC1(C)O[C@@H]2C[C@H]3[C@@H]4CCC5=CC(=O)CC[C@]5(C)[C@@]4(F)[C@@H](O)C[C@]3(C)[C@]2(C(=O)CCl)O1`, the “cAMP activity change” value was -4.15% [at 42.5 µM]. In the case of `CS(=O)(=O)c1ccc([C@@H](O)[C@@H](CF)NC(=O)C(Cl)Cl)cc1`, the “cAMP activity change” value is reported as -2.44% [at 42.5 µM]. In the case of `CCCCCCCCc1ccc(S(=O)(=O)O)cc1`, the “cAMP activity change” value is reported as -1%. With `Cc1c(-c2ccccc2)oc2c(C(=O)OCCN3CCCCC3)cccc2c1=O` the “cAMP activity change” value was -0.265% [at 42.5 µM]. In the case of `CCc1cc2cc(OC)c(OC)cc2c(Cc2ccccc2)n1`, the “cAMP activity change” value is reported as -1.53% [at 42.5 µM]. In the case of `CCN(CC)CCOc1ccc(Cc2ccccc2)cc1`, the “cAMP activity change” value is reported as -3.59% [at 42.5 µM]. In the case of `CCN1CC(CCN2CCOCC2)C(c2ccccc2)(c2ccccc2)C1=O` (stereo not given), the “cAMP activity change” value is reported as -4.52% [at 42.5 µM]. For `CN1CCN(C2=Nc3cc(F)ccc3Cc3ccccc32)CC1`, the “cAMP activity change” value was 2.33% [at 42.5 µM]. With `CC(C)Nc1nc(N)nc(Cl)n1` the “cAMP activity change” value was 5.71%. With `CC(=O)Nc1ccc(C)c(Cl)c1` the “cAMP activity change” value was -1.68%. For `CCCCOc1cc(C(=O)NCCN(CC)CC)c2ccccc2n1`, the “cAMP activity change” value was -0.0624% [at 42.5 µM]. With `O=C(O)c1ccccc1Nc1cc(Cl)ccc1C(=O)O` the cAMP activity change was 0.0654% [at 18.9 µM]. For `O=Cc1ccc(O)c(O)c1O`, the “cAMP activity change” value was 0.195% [at 42.5 µM]. In the case of `Cc1nc(-c2ccccn2)ncc1C(=O)Nn1cc(C)c2cc(F)ccc21`, the “cAMP activity change” value is reported as -3.71%. For `Oc1ccccc1F`, the “cAMP activity change” value was 0.805%. With `CC(C)OC(C)C` the “cAMP activity change” value was 0.657%. In the case of `Nc1ccc(Oc2ccc(N)c(N)c2)cc1`, the “cAMP activity change” value is reported as -14.4%. For `OCC(CBr)(CBr)CBr`, the “cAMP activity change” value was 0.642%. In the case of `COC(=O)c1ccc2cc(C(=O)OC)ccc2c1`, the cAMP activity change is reported as 3.63% [at 18.9 µM]. In the case of `Cc1ccc([N+](=O)[O-])cc1Cl`, the “cAMP activity change” value is reported as 8.89%. In the case of `CN(CC1(C)CCCO1)S(=O)(=O)c1ccc(Cl)c(S(N)(=O)=O)c1` (stereo not given), the “cAMP activity change” value is reported as -0.369% [at 42.5 µM]. For `CC(C)(CO)[C@@H](O)C(=O)NCCC(=O)O`, the “cAMP activity change” value was -3.3%. In the case of `C=CC1CO1` (stereo not given), the “cAMP activity change” value is reported as 0.285%. For `CC[C@H]1CC[C@H](NCc2cc3c(cc2OC)[C@H]2C[C@H]2C(=O)N3C)[C@H](c2ccccc2)N1`, the “cAMP activity change” value was -2.17%. In the case of `CCC(=O)O[C@]1(C(=O)SCF)[C@H](C)C[C@H]2[C@@H]3C[C@H](F)C4=CC(=O)C=C[C@]4(C)[C@@]3(F)[C@@H](O)C[C@@]21C`, the “cAMP activity change” value is reported as -5.3% [at 42.5 µM]. For `C[C@]12C(=O)OC(=O)[C@H]1[C@H]1C=C[C@@H]2C1`, the “cAMP activity change” value was -2.89%. For `CN1[C@@H]2CC[C@H]1CC(OC(=O)c1c[nH]c3ccccc13)C2` (stereo not given in full), the “cAMP activity change” value was 2.21% [at 42.5 µM]. For `CCC(=O)Nc1ccc(O)cc1`, the “cAMP activity change” value was 1.07% [at 42.5 µM]. For `ClC(Cl)Cl`, the “cAMP activity change” value was 1.29%. With `CC(C)O` the “cAMP activity change” value was -2.03%. For `COC(=O)C(C)O` (stereo not given), the “cAMP activity change” value was -0.427%. In the case of `CN(C)CC[C@@H](c1ccc(Cl)cc1)c1ccccn1`, the “cAMP activity change” value is reported as -1.13% [at 42.5 µM].
